CYP2C19 inh: human CYP2C19 inhibition; AID 778; P33261; hit rate 21% among 96,000; CYP2C19 Supersomes, luciferin-H EGE luminescence, 30 min; inhibition, % at 5 µM;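 active = CYP2C19 inhibition above a set limit at 5 µM in the primary screen, cut at about 50% in these data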;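 note: plate controls were negative control wells for no effect and 2.5 mM tranylcypromine positive control for full effect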
Target sequence (P33261 whole entry, looked up): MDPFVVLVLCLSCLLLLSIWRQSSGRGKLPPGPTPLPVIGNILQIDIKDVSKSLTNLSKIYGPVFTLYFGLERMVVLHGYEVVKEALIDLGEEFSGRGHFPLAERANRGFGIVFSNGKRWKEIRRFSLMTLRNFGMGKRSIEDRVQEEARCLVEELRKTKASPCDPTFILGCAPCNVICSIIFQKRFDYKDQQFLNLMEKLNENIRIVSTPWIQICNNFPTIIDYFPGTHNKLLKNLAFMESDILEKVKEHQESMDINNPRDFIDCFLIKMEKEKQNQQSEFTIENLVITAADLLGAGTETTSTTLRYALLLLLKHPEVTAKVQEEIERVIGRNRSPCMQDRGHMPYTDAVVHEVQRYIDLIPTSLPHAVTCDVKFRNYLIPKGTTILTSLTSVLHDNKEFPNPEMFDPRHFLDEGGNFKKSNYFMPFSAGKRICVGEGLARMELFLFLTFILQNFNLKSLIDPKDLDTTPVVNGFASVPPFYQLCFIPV
CYP2C9 inhib: human CYP2C9 inhibition. inhibition, % at 5 µM. P11712. CYP2C9 Supersomes, luciferin-H conversion, luminescence. hit rate 20% among 96,000. AID 777;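 active = blocking of liver enzyme CYP2C9 beyond about 50% at 5 µM, limit read from the data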
Cav3 T inh: human Cav3.2 channel inhibition, primary screen | O95180 | Cav3.2-expressing cells, Fluo-4 calcium fluorescence FDSS; hits give low values | B-score at 10 µM | hit rate 4% among 100,000;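 active = single-dose well whose peak fluorescence ratio is a statistical outlier from its plate by either plate-standardised score or position-corrected B-score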
CYP2C9 activ: increases human cytochrome P450 2C9 activity; P11712; recombinant CYP2C9, luciferin-H conversion, luminescence; hits give high values; factor 1 = untreated enzyme, 0 = blocked; activation factor at 5 µM; hit rate 1.4% among 96,000; AID 1024;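 active = activation factor of 2 or more for CYP2C9 at a 5 µM dose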;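 note: 0 = sulfaphenazole-blocked wells and 1 = vehicle-only wells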
CYP2C19 act: activators of human cytochrome P450 2C19; 96,000 tested, under 10 active; activation factor at 5 µM; recombinant CYP2C19, luciferin-H EGE luminescence; hits give high values; 0 = fully inhibited enzyme, 1 = untreated enzyme; AID 1025;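 active = activation factor of at least 2 at 5 µM in the primary screen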;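 note: 0 = wells with 2.5 mM tranylcypromine and 1 = vehicle-only wells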
* hit, by the source's call; ! = not active in a repeat. Rows were chosen to be rich in hits. Some 27% of all compounds tested hit in one or more screens of this group.

`O=C(NCc1ccc(F)cc1)c1cc2n(n1)C(C(F)(F)F)CC(C1CC1)N2` (configuration not stated) gave CYP2C19 inh 42, CYP2C9 inhib 40, Cav3 T inh -1.5, CYP2C9 activ 0.6 and CYP2C19 act 0.6.
Screening CCCNS(=O)(=O)c1ccc(OCC(=O)Nc2ccccc2F)cc1 returned Cav3 T inh 0.8.
For CCN(CC)S(=O)(=O)c1cccc(-c2nnc(-c3ccc(C)cc3)o2)c1 the results were CYP2C19 inh 16, CYP2C9 inhib 16, Cav3 T inh -0.71, CYP2C9 activ 0.8 and CYP2C19 act 0.8.
O=C(C1CCCN(S(=O)(=O)c2cnc[nH]2)C1)N1CC(=O)N(CCc2ccccc2)C(=O)C1 (configuration not stated) was read as CYP2C19 inh 12, CYP2C9 inhib 28, Cav3 T inh -0.68, CYP2C9 activ 0.7 and CYP2C19 act 0.9.
For Cc1ccc(Nc2nc(Oc3ccc(OCc4ccccc4)nn3)nc(N3CCOCC3)n2)cc1 the results were CYP2C19 inh 82*, CYP2C9 inhib 77*, Cav3 T inh -0.65, CYP2C9 activ 0.2 and CYP2C19 act 0.2.
For Cc1ccc(-c2[nH]c3ccccc3c2SCCNC(=O)c2ccc(S(=O)(=O)N3CCOCC3)cc2)cc1 the results were Cav3 T inh -0.72.
For COc1ccc(C2=C(CN(C)C)C(c3ccccc3)c3ccccc3O2)cc1 (configuration not stated) the results were CYP2C19 inh 68*!, CYP2C9 inhib 77*!, Cav3 T inh -0.017, CYP2C9 activ 0.2 and CYP2C19 act 0.3.
`CCC1=NN(C(=O)CCc2ccccc2)C(O)(C(F)(F)F)C1` (configuration not stated) gave CYP2C19 inh 67*, CYP2C9 inhib 48, Cav3 T inh -3.4, CYP2C9 activ 0.5 and CYP2C19 act 0.3.
For O=C(c1cccc(C(=O)N2CCN(c3ccccc3F)CC2)n1)N1CCN(c2ccccc2F)CC1 the results were CYP2C19 inh 90*, CYP2C9 inhib 86*, Cav3 T inh 0.7, CYP2C9 activ 0.1 and CYP2C19 act 0.1.
Screening COCCn1c(SCC(=O)c2ccc(Cl)cc2)nnc1C(C)C returned CYP2C19 inh 74*, CYP2C9 inhib 11, Cav3 T inh -0.29, CYP2C9 activ 0.9 and CYP2C19 act 0.3.
CCSc1nnc(NC(=O)C2CCCN(S(=O)(=O)c3cnc[nH]3)C2)s1 (configuration not stated) was read as CYP2C19 inh 25, CYP2C9 inhib 74*, Cav3 T inh -0.2, CYP2C9 activ 0.3 and CYP2C19 act 0.8.
CC(O)[C@H]1CNC(=S)N1CCc1cccc(F)c1 (some centres not stated) was read as Cav3 T inh -0.99.
Screening COc1ccc(Cl)cc1NC(=O)c1ccco1 returned CYP2C19 inh 32, CYP2C9 inhib -320, Cav3 T inh -0.43, CYP2C9 activ 4.2* and CYP2C19 act 0.7.
`COc1ccc(CNC(=O)c2cc(C3CC3)on2)cc1` gave CYP2C19 inh 81*, CYP2C9 inhib 21, Cav3 T inh -0.8, CYP2C9 activ 0.8 and CYP2C19 act 0.2.
For CCOc1ccc(-n2c(COc3ccc(C)cc3)nnc2SCC(N)=O)cc1 the results were CYP2C19 inh 91*, CYP2C9 inhib 38, Cav3 T inh -1.2, CYP2C9 activ 0.6 and CYP2C19 act 0.1.
For Cc1ccc(S(=O)(=O)/N=C2/NC(=O)/C(=C/c3cccnc3)S2)cc1 the results were CYP2C19 inh 68*, CYP2C9 inhib 98*, Cav3 T inh -3.2, CYP2C9 activ 0 and CYP2C19 act 0.3.
`C=CCn1c(SCCC(=O)O)nc2c1c(=O)n(C)c(=O)n2C` gave CYP2C19 inh 3, CYP2C9 inhib -2, Cav3 T inh -0.72, CYP2C9 activ 1 and CYP2C19 act 1.
Screening CC(=O)OC1CC2(C)C(=O)CCC2C2CCc3cc(O)ccc3C12 (configuration not stated) returned CYP2C19 inh -13, CYP2C9 inhib 6, Cav3 T inh 0.0055, CYP2C9 activ 0.9 and CYP2C19 act 1.1.
Screening Cc1oc2ccc(OCC(N)=O)cc2c1C(=O)OC(C)C returned CYP2C19 inh 28, CYP2C9 inhib 44, Cav3 T inh 0.45, CYP2C9 activ 0.6 and CYP2C19 act 0.7.
`CC(C)N(Cc1nc(-c2ccccc2)no1)C(=O)C(C)(C)C` gave CYP2C19 inh 52*, CYP2C9 inhib 44, Cav3 T inh -1.3, CYP2C9 activ 0.6 and CYP2C19 act 0.5.

High-throughput results as filed in PubChem.
